p97 ATPase inh = inhibitors of human p97 ATPase; P55072; recombinant p97 ATPase, Kinase-Glo ATP luminescence, 3 h; inhibition, % at 8 µM; hit rate 0.42% among 220,000; AID 1481; in the data active = inhibition above about 15%;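 note: 0% = DMSO vehicle and 100% = wells lacking enzyme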
HCT116 PTEN-null = growth suppressors of cells with PTEN tumor suppressor deletion | HCT116 PTEN-null viability, CellTiter-Glo, 60 h; active compounds read low | hit rate 1.2% among 140,000 | viability, % at 10 µM;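 active = viability at or below a set limit, 4 SD under the median of all tested compounds, cut at about 3.7% in these data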;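 note: PTEN knockout HCT116 line with beta catenin targeted HCT116 as companion control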
INS promoter inh = TRM-6 insulin promoter activity inhibition | inhibition, % at 2 µM | TRM-6 cells (human fetal islet line), insulin promoter-eGFP reporter, imaging; reporter expression induced with tamoxifen | hit rate 0.9% among 130,000;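 active = inhibition above the mean plus 3 SD, with well images judged a real hit on visual review, cut at about 60% in these data, passing the limit was not always enough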
HCT116 bCat-KO = beta-catenin-lacking colon tumor cell growth suppression | HCT116 beta-catenin knockout viability, CellTiter-Glo, 60 h; active compounds read low | hit rate 1.5% among 140,000 | AID 818 | viability, % at 10 µM;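 active = viability at or under a set limit, the compound median less 4 SD, cut at about 6% in these data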;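 note: 0% = Hyamine 1622 control at 20 µM and 100% = untreated cell control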
Lmaj promast = Leishmania major promastigote growth inhibition. Leishmania major promastigotes, resazurin fluorescence viability. inhibition, % at 10 µM. hit rate 9% among 200,000; in the data active = inhibition above about 50%;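 note: promastigotes grown with compound for 44 hours at 28 °C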
ROMK primary = modulators of human ROMK potassium channel. P48048. Tet-inducible ROMK, thallium flux fluorescence; actives lie on both sides. B-score at 10 µM. hit rate 2% among 130,000;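 active = signal ratio slope over the read window, or its plate-corrected B-score, at least 3 SD from the plate mean, either direction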;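 note: B-score of the F/F0 ratio slope over 7 to 12 s after thallium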
Target sequence (P48048 whole entry, looked up): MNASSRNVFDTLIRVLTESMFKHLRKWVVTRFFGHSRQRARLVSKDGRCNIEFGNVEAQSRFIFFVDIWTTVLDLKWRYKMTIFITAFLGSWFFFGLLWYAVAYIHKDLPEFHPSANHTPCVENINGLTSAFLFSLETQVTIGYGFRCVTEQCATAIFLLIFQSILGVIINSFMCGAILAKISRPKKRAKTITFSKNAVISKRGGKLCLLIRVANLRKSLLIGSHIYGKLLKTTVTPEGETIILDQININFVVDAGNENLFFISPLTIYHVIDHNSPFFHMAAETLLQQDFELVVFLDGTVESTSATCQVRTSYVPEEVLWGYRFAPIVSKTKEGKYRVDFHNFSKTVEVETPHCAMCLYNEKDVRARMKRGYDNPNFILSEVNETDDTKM
Lmaj promast 1uM = inhibitors of Leishmania major promastigote growth, repeat at 1 uM; shares compounds with Lmaj promast; L. major promastigote growth, resazurin fluorescence, 48 h; inhibition, % at 1 µM; hit rate 13% among 1,100;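 active = inhibition above about 50% in both repeat tests, limit read from the data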
* marks the source's active call; other numbers are inactive results; i = inactive; . = no result shown. A selection: hits, their analogues and other compounds. The true share with any hit is near 10%.

SMILES	p97 ATPase inh	HCT116 PTEN-null	INS promoter inh	HCT116 bCat-KO	Lmaj promast	ROMK primary	Lmaj promast 1uM
O=C(Cn1cc([N+](=O)[O-])cn1)NCCc1nc2ccccc2[nH]1	6	.	69	.	3	.	.
CC(=O)Nc1ccc(NC(=O)C(C)OC(=O)C2CCN(S(=O)(=O)c3cccs3)CC2)cc1 (centres undefined)	3	.	.	.	.	.	.
CCN(CC)c1ccc(/C=N/NC(=O)c2cccc(S(=O)(=O)N3CCOCC3)c2)c(O)c1	1	.	.	.	100*	0.7	-31
CN1CCC(OC(=O)c2ccccc2Cl)CC1	3	.	.	.	76*	0.55	-1
Cc1ccccc1CN1CCN(S(C)(=O)=O)CC1	2	93	-444	93	5	0.15	.
Cc1nn(Cc2ccc(Cl)cc2)c(=O)n1N(C)c1ncc(C(F)(F)F)cc1Cl	-2	71	-34	81	94*	-0.95	-17
Cc1ccc(COc2ccc(Br)cc2/C=N/O)cc1	-1	65	-29	68	7	-0.64	.
COc1cc(/C=N/NC(=O)c2ccc(C)nc2)cc([N+](=O)[O-])c1O	-9	.	.	.	6	-0.48	.
CC[C@H](C)C(=O)O[C@H]1CCC=C2C=C[C@H](C)[C@H](CC[C@@H]3C[C@@H](O)CC(=O)O3)[C@H]21	-8	.	-133	.	76*	-0.045	-6
COc1cccc(COc2ccccc2C2Nc3ccc(Br)cc3C(=O)N2NC(=O)c2ccncc2)c1 (centres undefined)	2	36	.	37	100*	0.14	-20
Cc1cc(C)c2cc(CN(Cc3ccco3)C(=S)NCC3CCCO3)c(=O)[nH]c2c1 (centres undefined)	6	.	.	.	15	0.34	.
Cc1sc(N)c(C#N)c1C	-5	98	-4	96	51*	-0.21	-19
Cc1ccc(N/N=C/c2c(O)cc(C)oc2=O)cc1	2	98	17	96	87*	.	-12
COc1cc(CNC2CCCC2)c(Br)cc1OC1CCCC1	-6	.	-40	.	37	-0.013	.
CN(c1ccccc1)c1ccc(/C=C(\C#N)c2nnc3n2CCCCC3)cc1[N+](=O)[O-]	2	43	.	43	56*	.	14
CCOC(=O)c1nn(-c2ccc(F)cc2)c(=O)c2c(N)scc12	9	.	31	.	11	0.89	.
Fc1ccc(NC(=S)NCc2cccs2)cc1	-1	93	54	88	15	0.0073	.
CC(=O)Nc1ccc(C2=NN(c3ccccc3)C(c3cccs3)C2)cc1 (centres undefined)	-3	.	.	.	66*	-0.37	-5
Cc1ccc(NC(=O)C2CCCN(C(=O)c3ccc(Cl)cc3)C2)cc1C (centres undefined)	1	.	.	.	18	-0.27	.
Cc1ccc(C2=CSC3=NNC4(CCCCC4)NN23)cc1	3	.	8	.	55*	0.15	-12
CN(C)c1ccc(P(=O)(OCc2ccccc2)C(O)c2ccccc2)cc1 (centres undefined)	-1	.	.	.	.	.	.
CC(C)(C)c1cc[n+](-c2[nH]c(=O)sc2/C=N/NC([S-])=Nc2ccccc2)cc1	2	.	.	.	.	.	.
CCOC(=O)c1[nH]c(C)c(CC(C)C)c1C	4	.	.	.	8	-0.34	.
COc1ccccc1OC1OC2COC(c3ccco3)OC2C(O)C1NC(C)=O (centres undefined)	1	99	-5	93	65*	1.5	-13
COc1ccc(N2C3=[N+](CC2(C)O)c2ccccc2CC3)cc1 (centres undefined)	3	94	36	100	90*	.	39
SMILES	p97 ATPase inh	HCT116 PTEN-null	INS promoter inh	HCT116 bCat-KO	Lmaj promast	ROMK primary	Lmaj promast 1uM
Cc1nn(Cc2ccc([N+](=O)[O-])cc2)c(=O)n1N(C)c1ncc(C(F)(F)F)cc1Cl	-3	86	-66	91	6	-1.3	.
Cn1c(=O)c2c(nc(N3CCc4ccccc4C3)n2C)n(C)c1=O	5	.	35	.	4	-0.33	.
CCOC(=O)C(=O)Nc1ccccc1C(=O)Nc1ccc(OC)cc1	0	104	15	91	-6	0.61	.
N/C(=N\O)c1ccc(Cl)cc1Cl	6	.	.	.	.	-0.035	.
Nc1nc(CCl)nc(N(c2ccccc2)c2ccccc2)n1	12	.	.	.	.	.	.
Cc1ccc(-n2nc(-c3cccs3)cc2C(=O)NCC2CCCO2)c(C)c1 (centres undefined)	0	73	-9	81	92*	.	-4
CSc1nc(C)c2c(c1C#N)CCCC2	0	110	.	98	62*	-1.1	16

High-throughput results as filed in PubChem BioAssay.
